According to PubChem BioAssay (NCI):
About 83,000 compounds went through this panel and 20% of them were active in at least one assay; those are over-represented in the sample as a whole.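 Single-dose data. Exposure time 48 hours. Values below 10 considered active.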 Activity calls are given as the source filed them.

What was measured:
Assay in all cases: NCI-60 one-dose screen, 48 h (100 = growth as untreated, 0 = no growth, -100 = all killed)
Details in all cases: 10 µM
786-0 renal = system: 786-0 renal
MALME-3M melanoma = system: MALME-3M melanoma
SF-268 CNS = system: SF-268 CNS
SF-295 CNS = system: SF-295 CNS
UACC-257 melanoma = system: UACC-257 melanoma
PC-3 prostate = system: PC-3 prostate
UACC-62 melanoma = system: UACC-62 melanoma
SK-MEL-28 melanoma = system: SK-MEL-28 melanoma
SK-MEL-2 melanoma = system: SK-MEL-2 melanoma
EKVX NSCLC = system: EKVX NSCLC
SN12C renal = system: SN12C renal
UO-31 renal = system: UO-31 renal
TK-10 renal = system: TK-10 renal
ACHN renal = system: ACHN renal
CAKI-1 renal = system: CAKI-1 renal
A498 renal = system: A498 renal
OVCAR-8 ovarian = system: OVCAR-8 ovarian
OVCAR-5 ovarian = system: OVCAR-5 ovarian
IGROV1 ovarian = system: IGROV1 ovarian
OVCAR-3 ovarian = system: OVCAR-3 ovarian

Measured: growth

CC1(C)CC[C@]2(C(=O)O)CC[C@]3(C)C(=CCC4[C@@]5(C)C[C@@H](O)[C@@H]6OC(c7cccc(F)c7)OC[C@@]6(C)C5CC[C@]43C)C2C1 (stereo not given in full)
inactive: 786-0 renal 59.3% | MALME-3M melanoma 70% | SF-268 CNS 55.6% | SF-295 CNS 42.7% | UACC-257 melanoma 67.8% | PC-3 prostate 32.1% | UACC-62 melanoma 49.7% | SK-MEL-28 melanoma 66% | SK-MEL-2 melanoma 51.1% | EKVX NSCLC 19.2% | SN12C renal 28.2% | UO-31 renal 34.2% | TK-10 renal 32.4% | ACHN renal 17.6% | CAKI-1 renal 49% | A498 renal 78.7% | OVCAR-8 ovarian 31.7% | OVCAR-5 ovarian 73.2% | IGROV1 ovarian 75.4% | OVCAR-3 ovarian 37.9%

COc1ccc(C2OC[C@@]3(C)C4CC[C@]5(C)C(CC=C6C7CC(C)(C)CC[C@]7(C(=O)O)CC[C@]65C)[C@@]4(C)C[C@@H](O)[C@@H]3O2)cc1 (stereo not given in full)
inactive: 786-0 renal 94.8% | MALME-3M melanoma 99.3% | SF-268 CNS 88.8% | SF-295 CNS 94.3% | UACC-257 melanoma 96.3% | PC-3 prostate 49.2% | UACC-62 melanoma 85.3% | SK-MEL-28 melanoma 103% | SK-MEL-2 melanoma 102% | EKVX NSCLC 52.9% | SN12C renal 82% | UO-31 renal 57.9% | TK-10 renal 76% | ACHN renal 56.8% | CAKI-1 renal 73.5% | A498 renal 102% | OVCAR-8 ovarian 73.2% | OVCAR-5 ovarian 108% | IGROV1 ovarian 101% | OVCAR-3 ovarian 74.1%

COc1ccc(-n2c(SCC(=O)NNS(=O)(=O)c3ccccc3)nc3ccc(Cl)cc3c2=O)cc1
active: ACHN renal -8.76%
inactive: 786-0 renal 101% | MALME-3M melanoma 117% | SF-268 CNS 102% | SF-295 CNS 102% | UACC-257 melanoma 117% | PC-3 prostate 88.4% | UACC-62 melanoma 77% | SK-MEL-28 melanoma 98.3% | SK-MEL-2 melanoma 100% | EKVX NSCLC 95.6% | SN12C renal 94.1% | UO-31 renal 63.5% | TK-10 renal 109% | CAKI-1 renal 80.4% | A498 renal 90% | OVCAR-8 ovarian 101% | OVCAR-5 ovarian 102% | IGROV1 ovarian 103% | OVCAR-3 ovarian 105%
